Active and inactive are the calls of the source.
How the values were obtained:
[1] = test system: Plasmodium falciparum Sir2 (PF13_0152, Sir2A); assay: Plasmodium falciparum Sir2A binding compounds – biochemical, small-molecule microarray, 635 nm fluorescence, primary screen (AID 1098); details: fluorescence 635 nm, higher = more signal;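 also: score merges spot fluorescence intensity with its signal-to-noise ratio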
[2] = probe aDKK1 binding to arrayed compounds – biochemical, biotinylated probe, 635/667 nm fluorescence, primary screen (AID 1099); details: small-molecule microarray, higher = more signal;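 also: score merges 667nm spot fluorescence with signal to noise across triplicate slides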
[3] = probe aCHRDL2 binding to arrayed compounds – biochemical, biotinylated probe, 635/667 nm fluorescence, primary screen (AID 1100); details: small-molecule microarray, higher = more signal
[4] = change in splice reporter luminescence, either direction, cell-based, HEK293, spliceosome inhibition project, primary screen (AID 1101); details: HEK293 splicing luciferase reporter, 24 h, higher = more signal, called active from +8 up or from −8 down;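 also: HEK293 cells carrying a splicing-competent luciferase reporter gene; test concentration not given here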
[5] = target: Fibroblast growth factor 10 (Homo sapiens) (UniProt O15520); assay: compounds binding fibroblast growth factor 10 – biochemical, small-molecule microarray, 635 nm fluorescence, primary screen (AID 1102); details: FGF10 binding, fluorescence 635 nm, higher = more signal
[6] = test system: glycogen synthase kinase-3 (GSK3A per assay name; protocol says GSK3B); assay: compounds binding glycogen synthase kinase-3 – biochemical, small-molecule microarray, 635 nm fluorescence, GSK3A, primary screen (AID 1103); details: fluorescence 635 nm, higher = more signal; also: the record names both GSK3A and GSK3B
[7] = target: Epidermal growth factor receptor (Homo sapiens) (UniProt P00533); assay: compounds binding epidermal growth factor receptor – biochemical, small-molecule microarray, 635 nm fluorescence, primary screen (AID 1104); details: EGFR binding, higher = more signal;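 also: score merges 667 nm emission intensity with spot signal to noise over triplicate slides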
[8] = target: Follistatin-related protein 3 (Homo sapiens) (UniProt O95633); assay: compounds binding follistatin-related protein 3 – biochemical, small-molecule microarray, 635 nm fluorescence, primary screen (AID 1105); details: FSTL3 binding, higher = more signal;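 also: score merges emission near 667 nm and signal to noise per printed spot across three slides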
[9] = target: Dickkopf-related protein 1 (Homo sapiens) (UniProt O94907); assay: small molecules binding DKK1 protein – biochemical, small-molecule microarray, 635 nm fluorescence scan, primary screen (AID 1106); details: higher = more signal;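 also: score merges emission near 667 nm with signal to noise over three replicate slides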
[10] = test system: Inhibin beta A chain (activin A); assay: small molecules binding activin A – biochemical, small-molecule microarray, 635 nm fluorescence scan, primary screen (AID 1107); details: INHBA, higher = more signal;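 also: mouse activin A protein probed at 4.33 µg/mL on printed slides; score merges bound-protein fluorescence near 667 nm with spot signal-to-noise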
[11] = test system: Human papillomavirus type 1a protein E7 (residues 44-93); assay: small molecules binding HPV E7 44-93 – biochemical, small-molecule microarray, residues 44-93, 635 nm fluorescence, primary screen (AID 1108); details: fluorescence 635 nm, higher = more signal;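 also: E7 fragment applied at 1 µg/mL in TBST for 1 h at 4 C; score combines spot fluorescence with its signal to noise ratio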
[12] = hepatitis C replication reporter changes, two-sided – Huh7 cells, luciferase reporter, HCV replication inhibitor project, primary screen (AID 1109); details: Huh7 HCV replicon luciferase reporter, 48 h; higher = more signal;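 also: huh7 hepatoma cells harbouring a luciferase neomycin HCV replicon reporter; luciferase luminescence as measure of HCV replicon replication; test concentration not given here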
[13] = target: Left-right determination factor 2 (Homo sapiens) (UniProt O00292); assay: small molecules binding LEFTY2 protein – biochemical, small-molecule microarray, 635 nm fluorescence scan, primary screen (AID 1110); details: higher = more signal
[14] = target: Calmodulin-1 (Homo sapiens) (UniProt P0DP23); assay: small molecules binding calmodulin-1 with EGTA – biochemical, small-molecule microarray, Cy5-labelled CALM1, profiling panel (AID 1111); details: Cy5-CALM1 binding fluorescence, higher = more signal;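 also: labelled calmodulin applied in Tris saline Tween buffer holding calcium plus EGTA and DTT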
[15] = target: Calmodulin-1 (Homo sapiens) (UniProt P0DP23); assay: small molecules binding Ca-loaded calmodulin-1 – biochemical, small-molecule microarray, Cy5-labelled CALM1, plus calcium, artefact control for SMM control-protein annotation, profiling panel (AID 1112); details: Cy5-CALM1 binding fluorescence, higher = more signal;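 also: score merges spot fluorescence with signal to noise from triplicate slides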
[16] = probe aWnt5a binding to arrayed compounds – biochemical, biotinylated probe, 635/667 nm fluorescence, primary screen (AID 1113); details: small-molecule microarray, higher = more signal;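 also: score merges 667 nm fluorescence intensity with signal-to-noise per printed feature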
[17] = probe aShh binding to arrayed compounds – biochemical, biotinylated probe, 635/667 nm fluorescence, primary screen (AID 1114); details: small-molecule microarray, higher = more signal;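 also: probe is biotin-labelled aShh protein from a stem cell growth factor screen; measures binding of labelled protein to compounds printed on the slide; score merges feature fluorescence at 667 nm with signal-to-noise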
[18] = probe aNog binding to arrayed compounds – biochemical, biotinylated probe, 635/667 nm fluorescence, primary screen (AID 1115); details: small-molecule microarray, higher = more signal;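 also: probe is biotinylated aNog protein used at 0.15 µg/mL for 1 h at 4 C; z-score combines 667 nm fluorescence of each spot with its signal to noise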
[19] = target: Torsin-1A-interacting protein 1 (Homo sapiens) (UniProt Q5JTV8); assay: compound microarray binding of lysate hLAP1 – cell lysate, small-molecule microarray, COS7 lysate, 635/667 nm fluorescence, primary screen (AID 1116); details: 635 nm fluorescence, higher = more signal
[20] = target: Alpha-bungarotoxin (Bungarus multicinctus) (UniProt P60615); assay: compounds binding labelled alpha-BTX control protein – biochemical, small-molecule microarray, Alexa647 label, 635/667 nm fluorescence, artefact control for SMM control protein annotation, profiling panel (AID 1117); details: alpha-BTX-A647 binding fluorescence, higher = more signal
Sequence of Alpha-bungarotoxin (Bungarus multicinctus) (P60615 whole entry, looked up): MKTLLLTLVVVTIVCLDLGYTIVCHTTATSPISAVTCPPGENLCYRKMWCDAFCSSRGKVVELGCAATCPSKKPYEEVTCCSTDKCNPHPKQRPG

Sequence of Dickkopf-related protein 1 (Homo sapiens) (O94907 whole entry, looked up): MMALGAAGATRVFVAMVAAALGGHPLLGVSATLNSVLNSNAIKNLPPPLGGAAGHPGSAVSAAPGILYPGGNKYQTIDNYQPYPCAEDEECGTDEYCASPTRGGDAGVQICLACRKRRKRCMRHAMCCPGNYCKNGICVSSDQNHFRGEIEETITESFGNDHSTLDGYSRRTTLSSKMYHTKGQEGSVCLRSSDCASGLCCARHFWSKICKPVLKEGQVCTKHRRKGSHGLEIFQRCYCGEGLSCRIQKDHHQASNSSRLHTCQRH
Sequence of Follistatin-related protein 3 (Homo sapiens) (O95633 whole entry, looked up): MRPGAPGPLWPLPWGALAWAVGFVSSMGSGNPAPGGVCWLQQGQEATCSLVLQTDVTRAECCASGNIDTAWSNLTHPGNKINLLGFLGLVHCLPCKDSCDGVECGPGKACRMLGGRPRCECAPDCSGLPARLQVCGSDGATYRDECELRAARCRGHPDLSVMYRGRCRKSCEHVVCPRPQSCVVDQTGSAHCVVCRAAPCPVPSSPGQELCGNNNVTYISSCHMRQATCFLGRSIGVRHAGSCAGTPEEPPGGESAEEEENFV
Sequence of Torsin-1A-interacting protein 1 (Homo sapiens) (Q5JTV8 whole entry, looked up): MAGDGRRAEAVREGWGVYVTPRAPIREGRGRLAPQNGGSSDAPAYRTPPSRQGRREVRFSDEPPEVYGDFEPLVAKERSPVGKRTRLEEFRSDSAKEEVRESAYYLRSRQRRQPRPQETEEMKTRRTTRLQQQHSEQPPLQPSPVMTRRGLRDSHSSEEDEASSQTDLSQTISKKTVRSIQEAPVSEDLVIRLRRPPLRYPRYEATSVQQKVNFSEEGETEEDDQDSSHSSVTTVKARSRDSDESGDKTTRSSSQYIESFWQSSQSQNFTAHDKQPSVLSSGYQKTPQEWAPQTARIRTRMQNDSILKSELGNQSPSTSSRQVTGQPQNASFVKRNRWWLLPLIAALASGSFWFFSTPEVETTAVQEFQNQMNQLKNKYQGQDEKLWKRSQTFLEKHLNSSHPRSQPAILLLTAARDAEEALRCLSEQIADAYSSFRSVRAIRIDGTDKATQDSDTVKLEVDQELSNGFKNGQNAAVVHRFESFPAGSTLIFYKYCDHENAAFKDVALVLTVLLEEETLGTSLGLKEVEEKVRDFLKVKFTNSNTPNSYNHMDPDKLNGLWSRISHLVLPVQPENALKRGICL
Sequence of Epidermal growth factor receptor (Homo sapiens) (P00533 whole entry, looked up): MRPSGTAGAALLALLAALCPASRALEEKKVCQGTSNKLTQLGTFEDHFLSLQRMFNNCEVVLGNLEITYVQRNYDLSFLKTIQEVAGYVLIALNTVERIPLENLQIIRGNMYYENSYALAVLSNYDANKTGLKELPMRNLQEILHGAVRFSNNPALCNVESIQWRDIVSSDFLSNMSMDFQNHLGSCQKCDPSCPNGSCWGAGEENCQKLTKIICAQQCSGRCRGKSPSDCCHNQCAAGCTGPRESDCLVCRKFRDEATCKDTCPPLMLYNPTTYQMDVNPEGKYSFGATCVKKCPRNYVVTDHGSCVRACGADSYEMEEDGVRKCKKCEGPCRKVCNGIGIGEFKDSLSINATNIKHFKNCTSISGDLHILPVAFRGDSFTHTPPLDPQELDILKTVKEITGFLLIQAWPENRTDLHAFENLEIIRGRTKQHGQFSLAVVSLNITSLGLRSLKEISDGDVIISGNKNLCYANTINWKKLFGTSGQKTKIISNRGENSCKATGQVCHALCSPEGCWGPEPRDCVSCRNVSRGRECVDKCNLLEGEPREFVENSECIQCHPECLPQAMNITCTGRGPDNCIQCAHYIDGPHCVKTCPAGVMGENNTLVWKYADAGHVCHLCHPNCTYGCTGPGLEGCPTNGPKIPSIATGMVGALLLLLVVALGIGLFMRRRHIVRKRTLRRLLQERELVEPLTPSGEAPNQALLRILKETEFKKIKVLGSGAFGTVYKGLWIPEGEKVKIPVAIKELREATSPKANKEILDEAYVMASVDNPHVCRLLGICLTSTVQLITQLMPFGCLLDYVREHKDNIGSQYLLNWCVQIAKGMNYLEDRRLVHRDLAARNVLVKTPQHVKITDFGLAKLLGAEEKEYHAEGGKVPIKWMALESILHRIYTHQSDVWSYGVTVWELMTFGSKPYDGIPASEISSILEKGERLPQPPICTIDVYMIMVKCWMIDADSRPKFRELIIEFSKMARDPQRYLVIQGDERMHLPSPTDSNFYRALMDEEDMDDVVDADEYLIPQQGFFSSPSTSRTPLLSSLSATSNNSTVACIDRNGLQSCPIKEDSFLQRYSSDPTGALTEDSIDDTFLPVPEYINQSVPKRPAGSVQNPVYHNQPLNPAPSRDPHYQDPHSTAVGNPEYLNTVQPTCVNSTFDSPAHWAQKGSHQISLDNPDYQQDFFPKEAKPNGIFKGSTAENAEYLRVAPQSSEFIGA
Sequence of Left-right determination factor 2 (Homo sapiens) (O00292 whole entry, looked up): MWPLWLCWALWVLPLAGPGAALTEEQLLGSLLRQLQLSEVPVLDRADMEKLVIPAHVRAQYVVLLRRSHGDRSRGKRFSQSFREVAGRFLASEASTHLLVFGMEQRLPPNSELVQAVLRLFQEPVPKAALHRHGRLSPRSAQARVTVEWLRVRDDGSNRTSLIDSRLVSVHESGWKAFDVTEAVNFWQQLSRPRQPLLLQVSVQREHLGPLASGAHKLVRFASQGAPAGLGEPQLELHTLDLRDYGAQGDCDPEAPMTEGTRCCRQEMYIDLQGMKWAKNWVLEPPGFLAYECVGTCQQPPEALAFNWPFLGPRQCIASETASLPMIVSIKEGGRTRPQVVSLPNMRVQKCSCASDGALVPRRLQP
Sequence of Fibroblast growth factor 10 (Homo sapiens) (O15520 whole entry, looked up): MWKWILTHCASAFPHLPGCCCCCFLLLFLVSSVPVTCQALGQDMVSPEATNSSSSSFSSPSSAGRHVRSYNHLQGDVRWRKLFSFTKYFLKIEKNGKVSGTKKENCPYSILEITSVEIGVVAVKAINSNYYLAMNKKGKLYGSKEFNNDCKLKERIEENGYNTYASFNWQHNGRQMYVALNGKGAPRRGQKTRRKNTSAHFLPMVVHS

Row | Compound | composite z-score [1] | composite z-score [2] | composite z-score [3] | z-score [4] | composite z-score [5] | composite z-score [6] | composite z-score [7] | composite z-score [8] | composite z-score [9] | composite z-score [10] | composite z-score [11] | z-score [12] | composite z-score [13] | composite z-score [14] | composite z-score [15] | composite z-score [16] | composite z-score [17] | composite z-score [18] | composite z-score [19] | composite z-score [20]
1 | [N-]=[N+]=NCc1ccccc1[C@H]1OC(c2ccc(OCCCO)cc2)=N[C@@]1(Cc1ccccc1)C(=O)NCc1ccccc1 | 0.173 | 0.646 | 0.894 | 1.09 (inactive) | 0.672 | 1.27 | 0.169 | 0.231 | -0.238 | -0.151 | 0.296 | -2.19 | 0.0739 | 1.45 | 0.727 | 0.075 | 0.22 | 0.683 | 0.881 | 0.761
2 | C[C@@H]1ON(c2cccc(C(=O)OC(C)(C)C)c2)[C@H](c2ccc(Br)cc2)[C@H]1C(=O)N1C(=O)OC[C@H]1Cc1ccccc1 | 0.801 | -0.155 | -0.319 | -0.0916 (inactive) | 1.15 | 0.962 | 0.51 | 1.03 | 0.693 | 0.272 | 1.16 | -1 | 0.552 | 0.702 | -0.367 | 0.667 | 0.0756 | 1.09 | 2.7 | 0.518
3 | COCC(=C=CC[C@H](O)c1ccccc1OCCO)C[C@H](O)c1cc(Cl)cc(Cl)c1O | 0.588 | -0.141 | -0.0448 | -0.705 (inactive) | 1.62 | 0.702 | -0.0335 | 0.897 | -0.0154 | 0.282 | 1.31 | -4.43 | 0.223 | 0.068 | -0.596 | 0.0357 | 0.207 | 0.464 | 0.743 | 1.08
4 | COC(=O)[C@@]1(Cc2ccc(OC)cc2)[C@H]2c3cc(C(=O)N(C)C)n(CCN4CNCC4=O)c3C[C@H]2CN1C(=O)c1ccccc1 | 0.44 | -0.218 | 0.7 | 2.02 (inactive) | -0.33 | -0.638 | 0.259 | -0.153 | -0.812 | 0.712 | -0.662 | -0.422 | 0.149 | 0.866 | 0.701 | 0.164 | -0.0793 | -0.505 | 0.528 | -0.124
5 | COc1ccc(COC2OC[C@]3(C)[C@H]4C5=C(CN3C(=O)OC(C)(C)C)[C@H](C)C(CO)C(CO)C5CC[C@@H]24)cc1 (stereo not given in full) | 1 | 1.06 | 0.983 | -0.807 (inactive) | 0.755 | 1.3 | -0.452 | 1.07 | -0.432 | 0.797 | 1.27 | -0.355 | -0.877 | 1.44 | 0.86 | 0.0118 | 0.202 | 0.97 | 1.17 | 0.608
6 | C[C@]1(C(=O)NC2CC2)c2ccccc2C(=O)N(Cc2cc(C(F)(F)F)cc(C(F)(F)F)c2)[C@H]1c1ccc(CO)cc1 | 1.56 | 0.757 | 0.298 | -0.402 (inactive) | 0.711 | 0.948 | 0.279 | 0.865 | 0.585 | 0.592 | 1.29 | -0.106 | 0.122 | 0.224 | 0.114 | -0.0478 | -0.276 | 0.467 | 0.207 | 1.48
7 | COCCOC(=O)N1C(=O)[C@@]2(c3cc(C#CC4=CCCCC4)ccc31)[C@H](C(=O)Nc1nc3ccccc3s1)[C@H]1C(=O)O[C@H](c3ccccc3)[C@H](c3ccccc3)N1[C@@H]2c1ccccc1OCCO | 0.966 | 0.756 | 0.4 | -0.823 (inactive) | 1.33 | 1.29 | 0.765 | 1.41 | 0.785 | 1.3 | 1.42 | -1.66 | 0.938 | 0.738 | 0.417 | 0.332 | 0.126 | 1.21 | 0.512 | 0.858
8 | COc1ccc(C#Cc2ccc3c(c2)[C@]2(C(=O)N3)[C@H](c3ccccc3OCCO)N3[C@H](c4ccccc4)[C@H](c4ccccc4)OC(=O)[C@H]3[C@@H]2C(=O)O)cc1 | 1.26 | 0.734 | 0.142 | -2.14 (inactive) | 1.4 | 1.21 | 0.319 | 0.98 | 0.126 | 0.54 | 1.42 | -2.87 | 0.186 | 1.22 | 1.05 | 0.0932 | 0.0037 | 1.52 | 1.77 | 1.67
9 | COc1ccc(C(=O)Nc2ccc(CN3C(=O)[C@@]4(O[C@@H](CC(=O)N5CCC[C@H]5CO)[C@H]([Si](C)(C)c5ccc(OC)cc5)[C@H]4C)c4ccccc43)cc2)cc1 | 1.4 | -0.143 | -0.0233 | -0.681 (inactive) | 1.38 | 1.29 | 1.02 | 1.44 | 1.14 | 0.715 | 0.825 | -2.19 | 1.13 | 0.11 | -0.654 | -0.0643 | 0.0639 | -0.0503 | 1.01 | 1.12
10 | CC(C)C[C@@H]1NC(=O)[C@@H]2C[C@H](C(=O)NCCCCCN)[C@H](c3cccc(OCCO)c3)N2C1=O | 1.44 | -0.0704 | 0.527 | -1.08 (inactive) | 0.272 | 0.685 | -0.26 | 0.627 | 0.387 | 0.842 | 0.828 | -0.352 | 0.197 | 1.36 | 0.615 | -0.0896 | -0.153 | -0.282 | 1.36 | 0.417
11 | CN1C2C=C(CCCO)C(C3C(=O)N(C(N)=O)C(=O)C32)C1c1ccc(CN2CCCC2)cc1 (stereo not given) | -0.323 | -0.284 | -0.257 | -0.0848 (inactive) | -0.367 | -0.563 | -0.376 | -0.658 | -0.544 | -0.751 | 0.138 | -0.149 | -0.943 | -0.224 | 0.0344 | -0.243 | 0.0278 | -0.328 | 0.0727 | 0.236
